Assay outcomes from PubChem.
Most compounds without a hit are left out; they make up all but 3.3% or so of the library.
Sm TGR block: blocks Schistosoma mansoni thioredoxin glutathione reductase; Q962Y6; purified TGR, DTNB reduction, TNB absorbance 405 nm; 3% of 360,000 active; Potency, µM (highest dose often 114 µM), actives largely listed as inhibitors; also: nearly all actives have a fitted effect of over 60% in size
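Kinetic colorimetric format: TGR-catalysed, NADPH-driven DTNB reduction monitored via TNB absorbance. Enzyme dispensed at 20 nM; compound exposure 15 min at room temperature before reaction start.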
RE007 growth inh: less growth of the S. pombe RE007 Vpr strain; S. pombe RE007 Vpr strain, BacTiter-Glo ATP luminescence, 24 h; Potency, µM (series often up to 92.2 µM), actives largely listed as inhibitors; 0.21% of 360,000 active; active = well fitted falling curve with a large enough effect; inconclusive = small, poorly fitted or top-dose-only effect; inactive = no such curve, though single readings can be large or run the other way; also: nearly all actives have a fitted effect of over 50% in size
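Fission yeast RE007 carrying one integrated HIV-1 vpr copy, seeded at OD 0.01 in PMG+AL medium with 23 nL pinned compound. Grown 24 h at 30 degrees; viability read by BacTiter-Glo luminescence after 5 min.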
Giardia FBPA inh: blocks Giardia fructose-bisphosphate aldolase activity; A8B2U2; purified Giardia FBPA; Potency, µM (highest dose often 59.6 µM), actives largely listed as inhibitors; 0.71% of 290,000 active; also: nearly all actives have a fitted effect of over 55% in size
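40 nM FBPA preincubated 10 min at RT with compound (up to 57.5 uM final), then substrate plus GAPDH/TPI/NAD/arsenate coupling and diaphorase/resazurin added. Fluorescence read after 20 min at RT, 525/598 nm.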
Tb PYK inh: inhibitors of Trypanosoma brucei pyruvate kinase; Q57TT1; TbPYK enzyme, Kinase-Glo Plus ATP luminescence, 45 min; Potency, µM (titrated, usually from 76.8 µM), hits mostly inhibitors; 0.12% of 410,000 active; also: nearly all actives have a fitted effect of over 50% in size
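Quantitative HTS: titrated library compounds versus trypanosomal pyruvate kinase in TEA buffer (pH 7.2) containing KCl, MgCl2, BSA and Tween-20. Reactions were initiated with ADP, 130 uM final. Kinase-Glo Plus luminescence was read after 45 min at RT.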
LmPK inhibitor: blocks Leishmania mexicana pyruvate kinase activity | Q27686 | purified LmPK, Kinase-Glo ATP luminescence, 1 h | Potency, µM (series often up to 57.5 µM), hits mostly inhibitors | 0.37% of 290,000 active | AID 1721
Target sequence (Q27686 whole entry, looked up): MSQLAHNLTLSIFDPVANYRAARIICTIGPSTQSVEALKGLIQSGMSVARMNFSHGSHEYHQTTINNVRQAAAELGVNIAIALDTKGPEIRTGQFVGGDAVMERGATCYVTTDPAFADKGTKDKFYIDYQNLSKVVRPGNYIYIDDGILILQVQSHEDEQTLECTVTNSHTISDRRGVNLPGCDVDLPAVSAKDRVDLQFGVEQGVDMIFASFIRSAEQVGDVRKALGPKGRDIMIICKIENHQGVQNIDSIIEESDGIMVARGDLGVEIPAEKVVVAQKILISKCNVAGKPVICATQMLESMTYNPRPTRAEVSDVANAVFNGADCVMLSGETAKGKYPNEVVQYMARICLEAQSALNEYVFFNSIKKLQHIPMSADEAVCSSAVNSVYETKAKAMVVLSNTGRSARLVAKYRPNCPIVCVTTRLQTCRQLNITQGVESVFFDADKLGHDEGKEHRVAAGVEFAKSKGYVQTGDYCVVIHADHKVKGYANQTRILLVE
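Purified LmPK (0.1 nM) with 0.5 mM PEP and 0.1 mM ADP in imidazole buffer pH 7.2 with MgCl2/KCl, 1 h at room temperature. ATP formed was read by luciferase luminescence and normalized to no-enzyme and uninhibited controls.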
Each line names hits and unclear results; the compound was inactive in the other large screens; ! = not active in a repeat. Unless noted, calls follow the shape of the dose curve; as a rule, active = well fitted curve in the direction sought with a large enough effect; inconclusive = small, poorly fitted or top-dose-only effect, or another doubt; inactive = no such curve, though single readings can be large; an effect the other way counts as inactive or inconclusive.

O=C(c1ccc(Cl)cc1)C(Cn1cncn1)C(Sc1ccccc1)c1ccccc1 (stereo unspecified)	none
COc1ccc2c(c1)c(C(O)CN1CCN(Cc3ccc4c(c3)OCO4)CC1)c(C)n2C (stereo unspecified)	Sm TGR block 25µM
COc1ccc(-c2occ(C(=O)O)c2C(=O)O)cc1	none (no result: Tb PYK inh)
O=C(Nc1ncc([N+](=O)[O-])s1)c1cccc([N+](=O)[O-])c1	Giardia FBPA inh inconclusive, LmPK inhibitor 13µM
CCOC(=O)C(C#N)C(Cc1ccccc1)c1ccco1 (stereo unspecified)	Sm TGR block 45µM
COc1ccc(OC)c(C(c2c(O)nc(SC)[nH]c2=O)c2c(O)nc(SC)[nH]c2=O)c1	Sm TGR block 1.4µM, Giardia FBPA inh inconclusive, Tb PYK inh inconclusive
C=CCNC(=O)Nc1ccc(F)cc1F	none
COc1ccc(/C=C2\CCC/C(=C\C=N\N(C)C)C2=O)cc1	none
CN(C)C(=O)CCc1ccc2c3c([nH]c2c1)[C@]1(C)[C@@H](C(=O)N2CCOCC2)C[C@H](CC(=O)NCCN2CCOCC2)C(=O)N1CC3	none (no result: Sm TGR block, Giardia FBPA inh, LmPK inhibitor)
O=C(Cc1c(F)cccc1Cl)Nc1ccc(S(=O)(=O)N2CCCC2)cc1	none (no result: Giardia FBPA inh)
N=Cc1c(O)n(-c2cccc(Cl)c2)c(=O)[nH]c1=O	none
Cc1ccc(S(=O)(=O)Nc2cc(Cl)c(O)cc2C)cc1	Sm TGR block 50µM
COc1ccc(OC)c(S(=O)(=O)Nc2cccc3c(O)cccc23)c1	none (no result: Sm TGR block, Giardia FBPA inh, LmPK inhibitor)
COc1ccccc1S(=O)(=O)c1ccccc1[N+](=O)[O-]	none
O=C(NCc1ccncc1)c1cccc(S(=O)(=O)N2CCc3ccccc32)c1	Sm TGR block 28µM (no result: Giardia FBPA inh, LmPK inhibitor)
Cc1ccc(C(=O)N/C(=C/c2ccco2)C(=O)Nc2cccc(C(=O)O)c2)cc1	Sm TGR block 45µM, Tb PYK inh inconclusive
C[c-]1[c-](C)[c-](C)[c-](C)[c-]1C.[Fe].c1cc2nccc(N3CCCC3)[c-]2c1 (stereo unspecified)	Sm TGR block 3.16µM!, Giardia FBPA inh inconclusive, LmPK inhibitor 31.6µM!
CSc1ccccc1NC(=S)Nc1ccc(S(N)(=O)=O)cc1	Sm TGR block 22µM
N#CC(C#N)=C1C=CC=CN1/C(=C\c1ccco1)C(=O)c1ccc(Cl)cc1	Sm TGR block 1.4µM, Tb PYK inh inconclusive
CCCCn1c(Cc2ccccc2)n[nH]c1=S	Tb PYK inh 11µM, LmPK inhibitor inconclusive
CCN1CCN(c2oc(-c3ccc(OC)cc3)nc2C#N)CC1	none (no result: Sm TGR block, Giardia FBPA inh, LmPK inhibitor)
CCOC(=O)C1CCCN(C(=O)c2ccccc2[N+](=O)[O-])C1 (stereo unspecified)	none
CCCCc1ccc(-n2c(Cc3cccs3)n[nH]c2=S)cc1	Tb PYK inh 7.94µM
CCc1nc(CN2CCCC(C(=O)Nc3ccc(-c4cccc(OC)c4)cc3)C2)c(C)[nH]1 (stereo unspecified)	none (no result: Sm TGR block, Giardia FBPA inh, LmPK inhibitor)
Cc1c(Cl)cccc1N1C(=O)CC(N(O)c2ccccc2)C1=O (stereo unspecified)	Sm TGR block 12.6µM
CCOC(=O)c1cnc(SCC)[nH]c1=O	none
COc1cccc(OC)c1C(=O)Nc1cc(Cl)ccc1N1CCOCC1	none
Cc1ccc2c(c1)CC1(CN2C)C(=O)NC(=O)N(c2ccccc2C)C1=O (stereo unspecified)	none
CC1Cc2cc(S(=O)(=O)CCC(=O)NCc3ccco3)ccc2N1C(=O)C1CC1 (stereo unspecified)	Sm TGR block 40µM
O=Cc1ccc(N2Cc3ccccc3C2)cc1	Sm TGR block inconclusive
COc1ccc(NC(=O)CSc2nc3c(sc4ccccc43)c(=O)n2CCCN2CCCC2)cc1	none (no result: Giardia FBPA inh)
CCS(=O)(=O)c1ncc(Cl)c(C(=O)N2CCN(c3cccc(Cl)c3)CC2)n1	Sm TGR block 7.08µM (no result: RE007 growth inh, Giardia FBPA inh, LmPK inhibitor)
Cc1cc(SCCOc2ccc(Br)cc2)nc(N)n1	none
COc1cccc(CN2CCNC(=O)C2CC(=O)NCC2CCOCC2)c1 (stereo unspecified)	Sm TGR block 35µM (no result: Giardia FBPA inh)
O=C(c1ccco1)N1CCN(CC(O)COc2ccc(Br)cc2)CC1 (stereo unspecified)	Sm TGR block 45µM
N#Cc1c(N)nc(SCC(=O)OCc2ccccc2)c(C#N)c1-c1ccco1	none
N#Cc1cc(Sc2ccccn2)c(Sc2ccccn2)cc1C#N	none
CC1CCCC(=C\c2ccccc2)/C1=N/O (stereo unspecified)	none
COc1ccc2c(c1)c(C)cc[n+]2Cc1ccccc1	none
O=C(O)Cc1sc(N/N=C\c2ccccc2)nc1-c1ccccc1	Sm TGR block 2.2µM
O=S(=O)(Nc1cc(Sc2cccc3cccnc23)c(O)c2ccccc12)c1ccccc1	Sm TGR block 3.5µM, Giardia FBPA inh inconclusive (no result: RE007 growth inh, Tb PYK inh)
COc1ccc2c(c1)Cc1sc(NC(=O)c3ccco3)nc1-2	none (no result: Giardia FBPA inh)
O=C(O)c1cc(-c2ccc(/C=C3\NC(=O)N(c4ccc(Cl)cc4)C3=O)o2)ccc1Cl	Sm TGR block inconclusive
O=C(O)c1ccc(N2Cc3ccccc3C2)cc1O	Sm TGR block inconclusive, Tb PYK inh inconclusive, LmPK inhibitor 14µM
O=C(/C=C/c1ccco1)NC(=S)Nc1ccccc1O	Sm TGR block 10µM
C[C@H](NC(=O)c1ccco1)C(=O)Nc1nc(-c2ccccn2)cs1	none (no result: Sm TGR block, Giardia FBPA inh, LmPK inhibitor)
COc1cccc(S(=O)(=O)Nc2ccc(C(=O)NCc3ccco3)cc2)c1	none
CCCC(=O)Nc1nnc(-c2ccco2)s1	Sm TGR block inconclusive
Cc1ccccc1CS(=O)(=O)c1nnc([C@H](Cc2ccccc2)NC(=O)OC(C)(C)C)o1	Sm TGR block 1.1µM
O=C(Nc1ccc(Oc2ccccc2)nc1)C1CCCCN1Cc1ccc(O)cc1 (stereo unspecified)	Sm TGR block 32µM (no result: RE007 growth inh, Giardia FBPA inh, Tb PYK inh)
CCOc1cc2[nH]c(=S)n(CCCN(CC)CC)c(=O)c2cc1OCC	Sm TGR block 6.3µM
COc1ccc2cc(S(=O)(=O)N3CCN(C)CC3)ccc2c1	none
O=C1CCCN1CCC(=O)N1CCCC(Nc2ccc(F)cc2)C1 (stereo unspecified)	none (no result: Giardia FBPA inh)
COc1ccc(S(=O)(=O)N2CCCCCC2)cc1NC(=O)CN1C(=O)NC(C)(c2ccccc2)C1=O (stereo unspecified)	Sm TGR block 35µM (no result: Giardia FBPA inh, LmPK inhibitor)
CC(C)Oc1ccc(CNC(=O)Cn2c(=O)oc3ccccc32)cc1	none
CCCCCCn1c(-c2ccco2)nc2oc3cc(OC)ccc3c(=O)c2c1=O	none
S=c1[nH]nc(-c2cc(-c3ccco3)[nH]n2)n1-c1cccc2ccccc12	Sm TGR block 11.2µM, Tb PYK inh inconclusive, LmPK inhibitor 7.94µM
c1ccc2c(c1)CC(CN1CCNCC1)O2 (stereo unspecified)	Sm TGR block 14µM
Cc1cccc(NC(=O)c2ccc(F)c(S(=O)(=O)NCc3ccco3)c2)c1	Sm TGR block 28µM (no result: Giardia FBPA inh)
